Gal4-VP16 FLuc: inhibits Gal4-VP16 luciferase reporter, ROR gamma counter-screen | Drosophila S2 Gal4-VP16 UAS-luciferase, luminescence, 20 h | Potency, µM (series often up to 53.6 µM), inactives show at the top dose activity, negative = inhibition, hits mostly inhibitors | 310,000 compounds, 3.5% hits;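 further: Gal4-VP16 expression switched on by copper sulfate through the metallothionein promoter; potency means the concentration at half of the fitted maximal effect; nearly all actives have a fitted effect of over 50% in size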
RORgamma inh: blocks mouse ROR gamma transcriptional activity; 310,000 compounds, 5.4% hits; P51450; Potency, µM (doses to about 53.6 µM), for inactives: top-dose activity change, negative = inhibition, actives largely listed as inhibitors; Drosophila S2 Gal4-RORgamma UAS-luciferase reporter, 20 h; AID 2551; further: potency means the concentration at half of the fitted maximal effect; nearly all actives have a fitted effect of over 60% in size
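Drosophila S2 cells stably expressing Gal4-DBD/mouse RORγ fusion under metallothionein promoter plus UAS-luciferase; compound 1 h, then 700 uM CuSO4 induction for 20 h at ambient temperature; inhibition read as reduced luminescence.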
TSHR antagonist: blocks TSH signaling through the human TSH receptor; TSHR-expressing cells, TSH-stimulated cAMP HTRF, 2 h; hits give low values; activity change, negative = inhibition, % at 11.5 µM; 330,000 compounds, 0.2% hits; AID 504810;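 active means activity change below a set negative limit, meaning inhibition stronger than a set level, cut at about -70% in these data; inconclusive means activity change between two set negative limits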
Target sequence (P16473 whole entry, looked up): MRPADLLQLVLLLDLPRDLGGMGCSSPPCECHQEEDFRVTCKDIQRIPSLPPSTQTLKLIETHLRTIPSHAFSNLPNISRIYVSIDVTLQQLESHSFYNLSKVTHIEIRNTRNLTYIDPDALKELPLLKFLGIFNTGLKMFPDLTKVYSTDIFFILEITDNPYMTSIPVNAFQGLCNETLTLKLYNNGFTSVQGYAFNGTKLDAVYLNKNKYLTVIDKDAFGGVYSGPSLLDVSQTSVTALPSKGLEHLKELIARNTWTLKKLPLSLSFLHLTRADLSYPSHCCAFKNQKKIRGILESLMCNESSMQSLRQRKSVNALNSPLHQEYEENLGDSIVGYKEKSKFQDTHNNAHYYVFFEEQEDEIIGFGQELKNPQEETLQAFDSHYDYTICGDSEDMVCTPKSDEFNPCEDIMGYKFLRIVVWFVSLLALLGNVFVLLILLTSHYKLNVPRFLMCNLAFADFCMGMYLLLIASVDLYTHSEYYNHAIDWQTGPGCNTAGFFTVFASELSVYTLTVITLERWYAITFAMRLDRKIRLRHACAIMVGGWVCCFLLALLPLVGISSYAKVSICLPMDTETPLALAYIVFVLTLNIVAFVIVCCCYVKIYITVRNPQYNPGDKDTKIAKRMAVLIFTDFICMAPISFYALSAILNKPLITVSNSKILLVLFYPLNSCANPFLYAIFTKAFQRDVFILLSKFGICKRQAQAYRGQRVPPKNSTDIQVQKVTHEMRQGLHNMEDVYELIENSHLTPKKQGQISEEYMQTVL
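Inhibition of cAMP made by TSHR-expressing cells under TSH stimulation (4nM final, EC80; 2 h, 37 deg C) is quantified with a one-step lysis HTRF kit, anti-cAMP cryptate versus cAMP-d2.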
FBPA coupling cs: inhibits coupling enzyme system, counter-screen for aldolase hits; 290,000 compounds, 0.67% hits; coupling enzyme system counterscreen, AmpLite Red fluorescence; activity change, negative = inhibition, % at 58.2 µM, hits read low; AID 2472; in the data active means activity change below about -30%
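Counterscreen of the coupled detection system alone, without aldolase: glyceraldehyde-3-phosphate coupling enzymes plus AmpLite Red readout. Compounds at 57.5 uM final, 10 min RT preincubation, 20 min RT reaction, fluorescence 525/598 nm.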
ELG1 DNA repair: blocks ELG1-dependent DNA repair in HEK293T cells. AID 504467. Potency, µM (top dose mostly 46.1 µM), inactives show at the top dose activity change, negative = inhibition, actives largely listed as inhibitors. HEK293T ELG1-luciferase reporter, luminescence, 16 h; DNA damage induced by 5-fluorouridine. 330,000 compounds, 2.3% hits; further: potency means the concentration at half of the fitted maximal effect; nearly all actives have a fitted effect of over 55% in size
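Luminescence from the luciferase reporter, measured 30 min after ONE-Glo reagent at room temperature, was the read-out. Beforehand, 2,000 cells per well were exposed for 16 hr at 37 °C to 5-fluorouridine together with compound or vehicle.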
Starred values were filed as active, the others as inactive; ? = inconclusive; · = no result shown; ! = a repeat was not active; [ ] = dose if it differs, or a comment. This is a sample that favours compounds with a hit; in the whole collection about 8% have one here. Unless noted, the call rests on the fitted dose curve; in most records, active means well fitted curve in the direction sought with a large enough effect; inconclusive means small, poorly fitted or top-dose-only effect, or another doubt; inactive means no such curve, though single readings can be large; an effect the other way counts as inactive or inconclusive. On the % scale 0 is the no-effect control and ±100 the full control effect.

SMILES | Gal4-VP16 FLuc | RORgamma inh | TSHR antagonist | FBPA coupling cs | ELG1 DNA repair
CN1C2CCC1CC(OC(=O)c1ccc(Cl)cc1)C2 (stereo not given) | -5.1% | -3.6% | 65.8 | 2.6 | -11.3%
Cc1c(C(=O)N2CCC3(CC2)OCCO3)sc2ncnc(N3CCc4ccccc4C3)c12 | -3.4% | 22.4% | -15.4 | 2.5 | 20.6µM*
CC(C)Sc1nnc([C@@H](N)Cc2ccccc2)o1 | 11.2µM* | -57.3% | 10.9 | 0.3 | ?
Oc1cccc(Cl)c1 | 7.7% | -2.3% | · | · | ·
CCCN1[C@H](C(=O)OC)C[C@@H]2CC[C@@H](O)C[C@@H]21 | 0.6% | -20.7% | · | -4.6 | ·
O=C1C2CCN(CC2)[C@@H]1Cc1ccc2ccccc2c1O | 8.0% | 33.4% | 5.6 | -42.8* | ?
COc1cc2c3cc1Oc1c(OC)c(OC)cc4c1[C@@H](Cc1ccc(OC(=O)c5ccc([N+](=O)[O-])cc5)c(c1)Oc1ccc(cc1)C[C@@H]3N(C)CC2)N(C)CC4 | ? | ? | · | -6.0 | ·
COCCCNC(=O)c1c(NC(=O)c2ccccc2Cl)n(Cc2ccccc2)c2nc3ccccc3nc12 | -7.4% | -40.5% | -4.4 | -2.6 | -20.7%
C/C=C/C=O | 4.5% | 5.4% | · | · | ·
CN(C)NC(=O)CCC(=O)O | -6.8% | -1.0% | · | · | ·
COC(=O)C1=C(C)NC(C)=C(C(=O)NCCCN2CCC(c3ccccc3)(c3ccccc3)CC2)C1c1ccc([N+](=O)[O-])cc1 (stereo not given) | ? | ? | · | 1.0 | ·
COC(=O)C[C@@](O)(CCC(C)(C)O)C(=O)O[C@@H]1C(OC)=C[C@]23CCCN2CCc2cc4c(cc2[C@@H]13)OCO4 | 0.112µM* | 0.0891µM* | · | 2.1 | ·
COC1=CC23CCCN2CCc2cc4c(cc2C3C1O)OCO4 (stereo not given) | -2.8% | -11.6% | · | 0.9 | ·
Cc1cc(SCc2sc(-c3ccc(C(F)(F)F)c(F)c3)nc2C)ccc1OCC(=O)O | ? | ? | · | 2.3 | ·
CSc1nnc([C@@H](N)Cc2ccccc2)o1 | 0.3% | -2.1% | 1.0 | 0.4 | 0.5%
O=C1NC(=O)N(c2ccccc2)C(=O)/C1=C\C=C\c1ccccc1 | 10µM* | ? | 2.8 | -2.2 | ?
S=C1CN=C(c2ccccc2Cl)c2cc(Cl)ccc2N1 | 7.08µM* | 7.94µM* | -9.9 | -3.5 | -15.8%
CNC(=O)c1cccn(Cc2ccc(C(F)(F)F)cc2)c1=O | 19.3% | -41.2% | 6.3 | 0.9 | ?
CCOc1cc2[nH]c(=S)n(CCCC(=O)N3CCC4(CC3)OCCO4)c(=O)c2cc1OCC | 20µM* | ? | 5.3 | -1.2 | -15.5%
CN1CCN(C(=O)COc2ccc3ccccc3c2)CC1 | 1.2% | 2.5% | -11.6 | 0.7 | ?
CN(C)c1ccc(N=O)cc1 | 5.62µM* | 2.24µM* | · | · | ·
CC(C)(C)OC(=O)C(Br)CCBr (stereo not given) | 19.3% | 9.5% | · | 0.1 | ·
COc1ccccc1C(=O)C1CCCN(Cc2cnc(C)s2)C1 (stereo not given) | 0.1% | 39.0% | -4.9 | -1.0 | ?
Cc1cc(C)cc(N2C(=O)NC(=O)/C(=C\C=C\c3ccco3)C2=O)c1 | 10µM* | 3.16µM* | 5.7 | 5.2 | ?
COc1ccc(O)c2c(=O)c3c(OC)cc4c(c3oc12)C1C=COC1O4 (stereo not given) | ? | 0.708µM* | -12.3 | 2.6 | -28.6%
SMILES | Gal4-VP16 FLuc | RORgamma inh | TSHR antagonist | FBPA coupling cs | ELG1 DNA repair
Nc1ccc(-c2ccc(N)c(Cl)c2)cc1Cl | -6.4% | 4.6% | · | · | ·
CN1CCN(C(=O)COc2ccc(-c3nc4ccccc4s3)cc2)CC1 | 10µM* | 5.01µM* | 3.7 | 0.7 | ?
O=C(c1ccc(C(F)(F)F)cc1)C1CCCN(C2CCSCC2)C1 (stereo not given) | -4.2% | -1.0% | -5.8 | -0.5 | -14.0%
O=C(O)c1cc(Cl)ccc1Cl | -29.6% | -18.0% | · | · | ·
CCCCC/C=C\C/C=C\C/C=C\C/C=C\CCCC(=O)NC1CC1 | ? | ? | · | -0.5 | ·
CCc1ccc(N2C(=O)NC(=O)/C(=C\C=C\c3ccco3)C2=O)cc1 | -5.4% | 22.4% | 11.7 | -1.6 | ?
Cn1cnc([N+](=O)[O-])c1Sc1ccc([N+](=O)[O-])cc1 | ? | 11.2µM* | 4.1 | 0.1 | ?
CNC(=O)c1cccn(Cc2cc(C(F)(F)F)cc(C(F)(F)F)c2)c1=O | -13.9% | 8.1% | -12.6 | 1.3 | 6.51µM*
C[C@@H]1O[C@H](O[C@@H]2CC[C@@]3(C=O)[C@H]4CC[C@@]5(C)[C@@H](C6=CC(=O)OC6)CC[C@@]5(O)[C@@H]4CC[C@]3(O)C2)C[C@H](O)[C@@H]1O | -10.9%[17 µM] | -6.8%[16.9 µM] | · | 0.3 | ·
CN(C)C(=O)Oc1ccc(OC(=O)N(C)C)cc1 | 2.1% | 28.4% | -9.6 | -2.0 | ?
O=C1C(Cl)=C(Cl)C(=O)C(Cl)=C1Cl | ? | 4.47µM* | · | -65.1* | ·
C=CCc1c(C)[nH]c(=S)c(C#N)c1C | ? | 6.31µM* | -7.5 | -0.9 | -4.1%
O=C(CCN1CCCCC1)Nc1ccc(Br)cc1C(=O)c1ccccc1 | -1.3% | 8.0% | 1.0 | 1.7 | -2.9%
c1nc[nH]n1 | -4.8% | 13.0% | · | · | ·
COP(=S)(OC)Oc1ccc([N+](=O)[O-])cc1 | 10µM*! | 11.2µM*! | · | 3.1 | ·
O=C(CCl)c1ccc(Cl)cc1Cl | ? | 8.91µM* | · | · | ·
NC(=O)Nc1ccc(C(=O)OCC(=O)Nc2ccc(Cl)cc2C(=O)c2ccccc2)cc1 | 5.7% | ? | -2.1 | 3.9 | 20.6µM*
O=[N+]([O-])c1ccc(NCc2ccc(Cl)cc2)c2ccncc12 | 11.2µM* | -21.3% | 4.0 | -19.4 | -7.3%
O=C(N/N=C1/CN2CCC1CC2)c1cc2ccccc2cc1O | 12.6µM* | 3.55µM* | -0.6 | -9.6 | 6.1%
COP(=S)(OC)Oc1ccc(Sc2ccc(OP(=S)(OC)OC)cc2)cc1 | ? | 21.5% | · | · | ·
O=C(O)C(Cl)Br (stereo not given) | 1.3% | 8.5% | · | · | ·
COc1cc(C)cc(CN2CC=C(c3ccccc3)CC2)c1O | ? | 11.2µM* | 20.9 | -9.1 | -5.4%
Cc1ccc(C2=[N+]([O-])C3(CCCCC3=O)N(O)C2(C)C)cc1 (stereo not given) | 3.98µM* | 0.891µM* | 9.5 | 2.0 | 0.2%
CC(C)CNP(=S)(c1ccccc1)C(C)(C)C (stereo not given) | ? | 7.94µM* | -1.2 | -1.9 | -18.7%

Screening results deposited in PubChem by National Center for Advancing Translational Sciences (NCATS).
